This passage reports Potency results from PubChem BioAssay AID1347416 (National Center for Advancing Translational Sciences (NCATS), 2020).

Each structure is given as a SMILES string. In all, about 4,100 compounds went through this assay and about 1,600 (39%) were called active. Another 25% or so got no clear call; they are omitted. Calls come from the whole dose curve; as a rule, active = well fitted inhibition curve with a large enough effect; inconclusive = small, poorly fitted or top-dose-only effect; inactive = no such curve, though single readings can be large or run the other way. The list shows a part of the results. A call without a number means that no potency is given here.
Potency is the fitted concentration of half-maximal effect.

This assay in a line: qHTS Validation assay for Inhibitors of Plasmodium falciparum Dd2 growth in vitro. Note: nearly all actives have a fitted effect of over 70% in size. The conditions noted are these: P. falciparum Dd2 in RBCs, SYBR Green growth, 72 h; series mostly up to 28.7 µM. A digest of the protocol:
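P. falciparum Dd2-infected red blood cells (2.5% hematocrit, 0.3% parasitemia) grown 72 h at 37 °C under 5% O2 with compounds in a titration, 29 uM to 0.5 nM final. Growth read as SYBR Green-1 fluorescence after ~16 h lysis; artesunate 300 nM as positive control.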
(In general: qHTS replaces the single test concentration by a dilution series.)
In the case of `O=C(COc1ccccc1)NC1CC(=O)N(c2ccc3c(c2)OCCO3)C1` (stereo not drawn), the Potency entry was “inactive”.
On to `COc1ccc(OC)c(NC(=O)c2cc(-c3cc(Cl)ccc3O)n[nH]2)c1`, for which the Potency is 4730 nM (active).
As for `COc1ccccc1-c1[nH]nc2ncc(-c3c(C)noc3C)nc12`, the Potency entry was “inactive”.
With `COc1ccccc1-c1cc(C(=O)N2CCN(S(=O)(=O)c3ccc(C)cc3)CC2)[nH]n1`, the Potency was 7500 nM (active).
The value for `COc1ccc(-c2c3c(nc4sc(C(=O)Nc5ccc(Cl)cc5)c(N)c24)CC(C)(C)CC3=O)cc1` was 376 nM (active).
The value for `CN(C)Cc1cc(CC2(NCc3ccc(C#N)cc3)COC2)no1` was “inactive”; that for `CC(C)(C)NC(=O)C1CCCN(C2CCN(C3Cc4ccccc4C3)CC2)C1` (stereo not drawn) was “inactive”; that for `COc1ccc(CCNC(=O)CCc2cn(Cc3ccc(F)cc3)c3ccccc23)cc1OC` was “inactive”.
In the case of `O=C1CCC2(CCN1)CCN(S(=O)(=O)c1cccnc1)CC2`, the Potency result is “inactive”.
Consider `Cc1oc2ccc(O)c(CN3CCCC(C)C3)c2c1C(=O)Nc1ccccc1` (stereo not drawn), for which the Potency was 2110 nM (active).
Take `CN(C)S(=O)(=O)N1CCCC(Cn2c(C3CC3)nc3cccnc32)C1` (stereo not drawn): the Potency entry was “inactive”.
The value for `COCCCNC(=O)CCN(CCC(C)C)C(=O)c1cc(C)oc1C` was “inactive”.
Take `Cn1cccc1C(=O)N1CC[C@H](NC(=O)Nc2ccc(F)cc2F)[C@H]1C(=O)N[C@H](Cc1ccccc1)C(N)=O`: the Potency result is “inactive”.
Then `COc1ccc(NC(=O)c2c(C)oc3ccc(O)c(CN4CCCC(C)C4)c23)cc1Cl` (stereo not drawn), with 944 nM (active); and `COc1ccc(CNC(=O)N[C@@H]2CN(c3ccncn3)C[C@H]2CN(C)C)cc1`, with “inactive”.
The value for `COc1ccc(NC(=O)c2sc3nc4c(c(-c5ccc(OC)cc5)c3c2N)C(=O)CC(C)(C)C4)cc1` was 1880 nM (active).
Then `CCCCN(C)CCCNC(=O)Cn1ncc2c3ccccc3n(Cc3cc(C)ccc3C)c2c1=O`, with 750 nM (active).
In the case of `CN(C)c1ncnc2sc3c(c12)CCN(Cc1ccc2cc[nH]c2c1)C3`, the Potency entry is “inactive”.
Then `Nc1nonc1-n1nnc(C(=O)N/N=C/c2cccs2)c1-c1ccc2c(c1)OCO2`, with 1680 nM (active).
Then `Fc1cc(F)cc(CNc2ncncc2-c2nc(-c3ccccc3)no2)c1`, with “inactive”.
The value for `COc1cc(OC)c(NC2=CC(=O)C(=O)c3ccccc32)cc1Cl` was 2990 nM (active); that for `COC(=O)c1cc(NC(=O)CC2C(=O)OCCN2Cc2ccccc2)cc(C(=O)OC)c1` (stereo not drawn) was “inactive”.
Consider `CCOC(=O)c1ccccc1NC1c2ccccc2C(=O)N1C1CCN(C(=O)OCC)CC1` (stereo not drawn), for which the Potency is 13300 nM (active).
